Assay results as given in PubChem BioAssay AID2405 (Southern Research Specialized Biocontainment Screening …, 2010).
A number with no mark means an inactive call. No rule for the calls is given here.

Test: RSV cytopathic effect inhibition in HEp-2 – cell-based, probe candidates (AID 2405)
Conditions: HEp-2 cells, stronger effect = higher value; at 100 µM unless noted

Structure (SMILES) | maximum inhibition
COc1ccccc1NC(=O)CSc1nc2ccccc2c(=O)n1-c1ccc(F)cc1 | 3.44% [at 6.25 µM]
COc1ccc(-c2csc(N(CCCBr)C(=O)c3ccccc3Cl)n2)cc1 | 3.83% [at 50 µM]
O=C(CSc1nc2ccccc2c(=O)n1-c1ccc(F)cc1)Nc1ccc2c(c1)CCC2 | 2.76%
CCCN(C(=O)c1ccccc1Cl)c1nc(-c2ccc(OC)cc2)cs1 | 14.1% [at 50 µM]
O=C(CSc1nc2ccccc2c(=O)n1-c1ccc(F)c(Cl)c1)Nc1ccc2c(c1)CCC2 | 6.32%
CCOC(=O)C1(Cc2ccccc2C(F)(F)F)CCN(C2CCN(C(C)=O)CC2)CC1 | 1.32% [at 6.25 µM]
COc1ccc(-c2csc(NC(=O)c3ccccc3Cl)n2)cc1 | 2.47% [at 12.5 µM]
Cc1ccc2nc3n(c(=O)c2c1)CCC3 | 2%
CCN(CC)CCCNC(=S)N1CCN(c2nc(-c3ccc(F)cc3)cs2)CC1 | 0.61% [at 0.2 µM]
COc1ccc(-c2csc(NC(=O)c3cccc(Cl)c3)n2)cc1 | 1.49% [at 25 µM]
O=C(CSc1nc2ccccc2c(=O)n1-c1ccc(F)cc1F)Nc1ccc2c(c1)CCC2 | 5.7% [at 25 µM]
O=C(Nc1nc(-c2ccc(Cl)cc2)cs1)c1ccccc1F | 3.06% [at 12.5 µM]
OC1c2c(F)cccc2N=C2CCCCCN21 (centres undefined) | 1.87% [at 12.5 µM]
O=C(CSc1nc2ccccc2c(=O)n1-c1ccc(F)cc1)Nc1ccc2c(c1)OCCO2 | 15% [at 50 µM]
